This passage reports INHIBITION results from ChEMBL document CHEMBL4513216, “Probing the Open Global Health Chemical Diversity Library for Multistage-Active Starting Points for Next-Generation Antimalarials” (ACS Infect Dis, 2020).

Out of some 69,000 compounds screened, about 8,600 (12%) showed an effect of 50% or more. Many of the other results were omitted from the sample, so strong results are more common in it than they were.

The test relates to Plasmodium berghei. As to the kind of experiment: Screen against P. berghei liver stage (PbLuc), transformed with Luciferase, at 10uM. The following applies: tested at 10 uM. The class given is functional, HepG2.
With `Cc1nnc(CN(C)CC(=O)NCCc2ccc(F)cc2)n1C`, the INHIBITION was -9.39%.

Take `CN(C)CCN1C[C@@H]2CN(C(=O)C3CC=CC3)C[C@@H]2C1=O`: the INHIBITION is 8.31%.

As for `COCC1CN(Cc2ccc(C)s2)Cc2nnn(C)c21` (stereo unspecified), the INHIBITION worked out at 21.4%.

Consider `c1ccc(NCc2ccsc2)c(Cn2cncn2)c1`, for which the INHIBITION stood at 3.41%.

With `Cc1ccn(CCC(=O)N2CCCC(Cc3cccnc3)C2)n1` (stereo unspecified), the INHIBITION came to 41.2%.

As to `O=C1COC2(CCN(Cc3ccncc3)CC2)CN1c1ccccc1`, the INHIBITION is listed as -27.4%.

Regarding `Cc1cc(C)n(CC2CCCN2CC(=O)N(C)Cc2ccco2)n1` (stereo unspecified), the INHIBITION came out at 4.71%.

For `c1cnc(N2C[C@H]3CCN(Cc4ccncc4)C[C@H]3C2)nc1`, the INHIBITION is listed as 58.4%.

With `C[C@@H]1CN(C(=O)CCCN2CCOCC2)C[C@@]1(O)C1CC1`, the INHIBITION was found to be 37.7%.

As to `CCn1ncnc1CN1CCC(CNC(=O)c2cccnc2O)C1` (stereo unspecified), the INHIBITION is listed as -11.3%.

For `O=C(CCc1cc2n(n1)CCCN(C(=O)[C@H]1CCCO1)C2)NC1CC1`, the INHIBITION is 33.4%.

Regarding `c1cncc(C2=NOC3(CCN(Cc4c[nH]c5ccccc45)CC3)C2)c1`, the INHIBITION is 44.1%.

For the compound `O=C(COc1ccccc1)N1CCC[C@]2(C[C@@H](OCC3CC3)CO2)C1`, the INHIBITION came to 27.6%.

As to `Cc1ccc(C(=O)NCc2ccccc2S(=O)(=O)N(C)CCO)cc1F`, the INHIBITION was -27.8%.

`Cn1cc(C(=O)N2CCN(Cc3ccsc3)CC2)cn1`: the INHIBITION was found to be -2.825%.

For the compound `Cn1cc(CN2CCc3onc(COc4cccnc4)c3C2)cn1`, the INHIBITION is listed as 7.11%.

With `Cc1cc(C)n(C2CN(c3nc(-c4ccncc4)nc4c3CCC4)C2)n1`, the INHIBITION worked out at 81.4%.

Regarding `CN(C)S(=O)(=O)c1ccc(CN2CCCC2c2ccsc2)o1` (stereo unspecified), the INHIBITION was found to be -0.96%.

Turning to `CC(C)c1nnc(CN2CC(n3cccn3)C2)o1`, the INHIBITION is on record as -145%.

`Cc1nn(C)c(Cl)c1C(=O)NCC(c1ccsc1)N(C)C` (stereo unspecified): the INHIBITION was 36.4%.

As to `Cc1ccnn1CCC(=O)N1C[C@@H](O)[C@H](Oc2cccc(F)c2)C1`, the INHIBITION came to 9.93%.

As to `CCCN1CCCn2c(nc(CNC(=O)c3ccsc3)cc2=O)C1`, the INHIBITION worked out at 18.5%.

Turning to `Cc1nc2c(c(N(C)C)n1)CCN(C(=O)CN1CCC(O)CC1)C2`, the INHIBITION is listed as 45.3%.

Regarding `CCOC(=O)c1n[nH]cc1-c1cncn1CCn1nc(C)c(C)c1C`, the INHIBITION is reported as 12.3%.

`Cc1cc(C)c(CNC(=O)N2CCCC2c2cc(C)on2)c(=O)[nH]1` (stereo unspecified): the INHIBITION is given as 81.3%.

As for `Cc1noc(C)c1CN1C[C@@H](OCC(=O)N(C)C)[C@H]2OCCC[C@H]21`, the INHIBITION was 74.8%.

As to `CN(C)C(=O)COC[C@]12COC[C@H]1CN(C1CCCC1)C2`, the INHIBITION amounted to 56.6%.

`Cc1cc(CN2C[C@@H](C)[C@@]3(CCN(CC(=O)N(C)C)C3=O)C2)oc1C`: the INHIBITION is given as 51.2%.

For the compound `Cc1nc2ccccn2c1CC(=O)N[C@@H]1CCC[C@@H](N2CCCC2)[C@@H]1O`, the INHIBITION was -29.8%.

On to `COCCN1C(=O)CC[C@@H]2[C@H]1CCN2C(=O)C1CCOCC1`, for which the INHIBITION came to 52.3%.

Consider `CN(C)c1nc2c(c(N3CCC(O)CC3)n1)CN(CC1CCOC1)CC2` (stereo unspecified), for which the INHIBITION stood at 60.1%.

Take `O=C([C@@H]1CCO[C@@H]2CCN(CC3CCOCC3)C[C@H]21)N1CCCC1`: the INHIBITION worked out at 30.3%.

On to `CC(C)n1[nH]c(=O)c2c1NC(=O)CC2c1ccncc1` (stereo unspecified), for which the INHIBITION is -19.1%.

As for `Cc1ncccc1O[C@H]1CCN(C(=O)c2cccs2)CC[C@@H]1O`, the INHIBITION is reported as 23.3%.

For `COc1cc2c(cc1CNC(=O)C(C)n1ccnc1C(C)C)CCC2` (stereo unspecified), the INHIBITION was found to be 26.5%.

In the case of `CCC(C(=O)NC1(CN2CCOCC2)CCCC1)n1cccn1` (stereo unspecified), the INHIBITION stood at 30.9%.

For the compound `O=C([C@H]1C[C@H]2OCC[C@H]2N(Cc2ccc(F)cc2)C1)N1CCCCO1`, the INHIBITION amounted to 38.1%.

As for `Cc1noc(C)c1CN1CCc2ncc(CN3CCCC3)n2CC1`, the INHIBITION is reported as 40.8%.

`Cc1nccn1-c1ccc(C(C)NCCC(C)C)cc1` (stereo unspecified): the INHIBITION came out at 62.8%.

`CN1CC(=O)N(c2cnn(C)c2)CC12CCN(Cc1cccnc1)C2` (stereo unspecified): the INHIBITION is recorded as 39.8%.

On to `CC(C)CN(C)Cc1c[nH]nc1-c1ccc(F)cc1F`, for which the INHIBITION is listed as 11.9%.

Consider `CCc1noc(CCC(=O)N[C@@H]2CC[C@@H](n3ccnc3)[C@@H]2O)n1`, for which the INHIBITION amounted to 8.72%.

In the case of `CNc1cc(CNC(=O)c2cccnc2)nc(-c2ccncc2)n1`, the INHIBITION was 27.8%.

For the compound `CSCC(C)(O)CNc1cccc(F)c1C(C)=O` (stereo unspecified), the INHIBITION is listed as 21.8%.

With `c1ccc2c(c1)cnn2CCCNC1CCOC2(CCOCC2)C1` (stereo unspecified), the INHIBITION is -9.39%.

`O=C(C1CC(F)(F)C1)N1CC[C@H]2OCC[C@@]2(COCC2CC2)C1`: the INHIBITION came to 39.3%.

Regarding `CNC(=O)CN1CCC(NC(=O)Cc2ccc3c(c2)OCCO3)CC1`, the INHIBITION is on record as -53.2%.

As to `Cc1cc(-c2cnc(N3CCC(O)CC3)nc2C(C)C)on1`, the INHIBITION was 59.4%.

For the compound `Cc1cc(C)n(CC(=O)Nc2cc(-c3ccncc3)[nH]n2)n1`, the INHIBITION stood at 5.94%.

Consider `CCCN(C(=O)c1ccncc1)c1nc2c(s1)CCc1c-2cnn1C`, for which the INHIBITION is 46%.

Take `CCOCCCn1c(NC(=O)c2scnc2C)nc2ccccc21`: the INHIBITION is 69.8%.

Take `OC1(CNCCSc2ccccn2)CNCCOC1` (stereo unspecified): the INHIBITION stood at 67.2%.

For `COc1ccc(C[C@H]2CN(C(=O)c3ccc(C)nc3)CC[C@@H]2OC)cc1`, the INHIBITION is listed as -12.2%.

Turning to `CCN1CCN(c2ncc(-c3cc(C)no3)c(-c3ccoc3C)n2)CC1`, the INHIBITION is listed as 48.9%.

In the case of `Cc1noc(C)c1CS(=O)(=O)C(C)C(=O)N(C)c1ccccc1` (stereo unspecified), the INHIBITION was 11.5%.

Regarding `Cn1cc(NS(=O)(=O)c2ccc(F)c(F)c2)ccc1=O`, the INHIBITION is listed as 23.5%.
